{"source": "PubChem BioAssay AID651690", "about": "(Sanford-Burnham Center for Chemical Genomics, 2012)", "molecular_target": "Sentrin-specific protease 1 (Homo sapiens) (UniProt Q9P0U3)", "sequence (Q9P0U3 419-644 limits assumed)": "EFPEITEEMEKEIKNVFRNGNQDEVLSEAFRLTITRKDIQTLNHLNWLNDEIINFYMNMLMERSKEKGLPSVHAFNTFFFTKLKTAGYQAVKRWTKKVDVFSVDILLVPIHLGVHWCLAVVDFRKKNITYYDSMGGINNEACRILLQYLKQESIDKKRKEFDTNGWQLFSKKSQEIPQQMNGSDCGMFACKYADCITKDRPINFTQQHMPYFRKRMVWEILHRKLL", "assay": "human SENP1 catalytic domain inhibitors, confirmation, biochemical, kinetic FRET, single concentration (AID 651690);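 also: 0% = DMSO with enzyme and 100% = no enzyme substrate only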", "details": "recombinant SENP1, CyPet-SUMO1-YPet FRET kinetic cleavage; at 10 µM; active compounds read high", "note": "The list shows a part of the results. A number with no mark means an inactive call. Rule as the data show it: active = inhibition mostly above about 32% (no sharp cut-off); inactive = mostly below about 29%.", "data": [{"smiles": "COc1ccccc1N=Nc1c(O)[nH]c(=S)[nH]c1=O", "values": [{"measurement": "inhibition", "value": 31.3, "unit": "%"}]}]}
